In all, about 310,000 compounds went through this assay and about 14,000 (4.5%) showed an effect of 50% or more. Effects have a minus sign here. Only a selection was taken, and strong results are over-represented in it overall.
Target: human ether-à-go-go-related gene (hERG) potassium channel (human, UniProt Q12809)
Assay: primary screen, population patch clamp on CHO cells stably expressing hERG; higher = less effect of the substance
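Further: peak tail current of the secondary pulse compared with the same well before compound.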

human ether-à-go-go-related gene (hERG) potassium channel, sequence (Q12809 whole entry, looked up): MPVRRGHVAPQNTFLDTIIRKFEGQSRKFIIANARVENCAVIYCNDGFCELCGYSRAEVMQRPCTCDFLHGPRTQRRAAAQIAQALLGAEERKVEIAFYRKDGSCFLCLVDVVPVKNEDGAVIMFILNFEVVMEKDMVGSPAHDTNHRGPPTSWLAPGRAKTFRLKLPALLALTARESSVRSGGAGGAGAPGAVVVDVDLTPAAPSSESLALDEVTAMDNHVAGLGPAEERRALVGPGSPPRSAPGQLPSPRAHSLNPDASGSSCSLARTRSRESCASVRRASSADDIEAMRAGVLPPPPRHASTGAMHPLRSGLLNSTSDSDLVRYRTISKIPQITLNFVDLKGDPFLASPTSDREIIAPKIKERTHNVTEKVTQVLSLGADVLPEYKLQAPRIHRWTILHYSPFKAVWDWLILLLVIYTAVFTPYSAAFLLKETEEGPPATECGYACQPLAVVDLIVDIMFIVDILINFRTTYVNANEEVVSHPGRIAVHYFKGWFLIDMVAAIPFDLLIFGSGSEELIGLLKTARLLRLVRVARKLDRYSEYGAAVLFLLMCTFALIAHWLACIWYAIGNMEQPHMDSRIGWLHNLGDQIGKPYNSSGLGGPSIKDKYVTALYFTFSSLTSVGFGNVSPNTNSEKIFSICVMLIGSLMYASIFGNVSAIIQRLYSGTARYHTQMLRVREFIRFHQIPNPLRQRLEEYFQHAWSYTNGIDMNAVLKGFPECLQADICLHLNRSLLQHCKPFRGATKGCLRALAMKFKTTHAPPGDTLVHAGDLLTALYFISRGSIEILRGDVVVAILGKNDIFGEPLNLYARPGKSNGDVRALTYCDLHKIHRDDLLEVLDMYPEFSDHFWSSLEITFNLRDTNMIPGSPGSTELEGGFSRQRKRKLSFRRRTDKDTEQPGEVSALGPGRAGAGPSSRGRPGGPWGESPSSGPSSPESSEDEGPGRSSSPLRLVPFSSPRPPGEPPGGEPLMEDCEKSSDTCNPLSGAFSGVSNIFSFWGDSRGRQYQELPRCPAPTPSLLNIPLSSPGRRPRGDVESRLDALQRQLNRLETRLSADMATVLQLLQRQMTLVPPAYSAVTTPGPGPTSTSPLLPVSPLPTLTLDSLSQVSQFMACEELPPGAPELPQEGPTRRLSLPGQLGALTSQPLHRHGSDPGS

Compound | hERG current change (%, negative = inhibition) at 10uM
COCCn1nnnc1C(c1ccccc1)N1CCN(Cc2ccc3c(c2)OCO3)CC1.Cl (centres unmarked) | -21.6%
COc1ccc(C2=NOC(C)(c3nnc(-c4ccccc4)o3)C2)cc1 (centres unmarked) | -58.3%
COc1ccc(-c2cc(C(=O)N3CCc4ccccc4C3)no2)cc1 | -0.668%
Cc1nc(CC(=O)NNS(=O)(=O)c2ccc(F)c(Cl)c2)cs1 | 20%
CCOC(=O)C1C(=O)C=C(/C=C/c2ccccc2)CC1c1ccc(Cl)cc1 (centres unmarked) | -0.716%
Cc1cc(C)c(NC(=O)NC(=O)c2ccc(F)cc2)c(C)n1 | -0.738%
O=C(c1ccc(Cl)cc1)c1cc([N+](=O)[O-])ccc1N1CCOCC1 | -32.4%
C=CCNC(=O)CN1CCC(O)(c2ccccc2)CC1 | 4.87%
O=C(Cn1c(=O)c(=O)n(Cc2ccccc2)c2ccc(Cl)cc21)Nc1ccc(F)cc1F | 21.3%
O=C(c1cnc2ccccc2n1)N1CCN(c2ccc(C(F)(F)F)cn2)CC1 | -17.1%
CCCCCC(=O)N1CC2(CC(c3cccc(NC(=O)CC)c3)=NO2)C[C@H]1C(N)=O (some centres unmarked) | -11.6%
Cc1cccc(NC(=O)c2cc(NC(=O)c3ccco3)ccc2Cl)n1 | -29.1%
CN(CC(O)COC(c1ccccc1)c1ccccc1)C1CCCCC1 (centres unmarked) | -68.4%
CN(Cc1ccc(F)cc1)C(=O)c1cccc(OCc2ccccc2)c1 | -16.9%
CCC1CCCCN1C(=O)CCc1nnc(C2CCCCC2)o1 (centres unmarked) | -55%
CCCN1CCCc2ccccc21.Cl | 7.61%
CCOC(=O)c1sc(=NC(=O)c2ccc(OC(C)C)cc2)n(C)c1C | 10.8%
CC1(C)CC(C(CCN(Cc2ccccc2)C(=O)c2ccco2)c2ccc(F)cc2)CCO1 (centres unmarked) | -10.4%
Cc1cccc(C(=O)NCC(=O)NC2CCN(Cc3ccccc3)CC2)c1 | -7.99%
CCOC(=O)N1CCC(N(CCN(C)C)C(=S)Nc2ccccc2C)CC1 | 3.33%
CCOc1ccc(-c2nnn(CC(=O)N3CCCC3)n2)cc1OCC | 13.8%

Compound | hERG current change (%, negative = inhibition) at 10uM
COc1ccc(-c2nn(-c3ccccc3)cc2/C=N/NC(=O)c2ccc(Br)o2)cc1 | -0.138%
COc1ccc(OC)c(NC(=O)CS(=O)(=O)Cc2nc(-c3ccccc3C)oc2C)c1 | 7.66%
O=C(N/C(=C\c1ccccc1Cl)C(=O)N1CCOCC1)c1ccc([N+](=O)[O-])cc1 | -66%
COCCCNC(=S)N1CCN(c2ccccc2)CC1 | 12.9%
O=C(Nc1cccnc1)c1ccc(N2CCOCC2)c([N+](=O)[O-])c1 | 21.7%
Cc1ccsc1/C=C1\C(=O)NC(=S)N(C)C1=O | 15.3%
COc1ccc(S(=O)(=O)N(CC(=O)NCCCN(C)C)c2ccc(C)cc2)cc1OC | -56.6%
CC(=O)N1CCN(C(=O)COc2ccccc2C(=O)Nc2ccccc2)CC1 | -53.2%
Oc1cccc(Nc2nc(-c3ccccc3)nc3ccccc23)c1 | 9.56%
O=C(C1CCCN(Cc2ccccc2F)C1)N1CCc2ccccc2C1.O=C(O)C(=O)O (centres unmarked) | -22.6%
CC1CCCN(CCCNC(=O)C2CC(=O)N(c3ccc(F)c(Cl)c3)C2)C1 (centres unmarked) | -37.9%
COc1ccc(C(CCN(Cc2ccc(OC)c(OC)c2)C(C)=O)c2ccccc2)cc1 (centres unmarked) | -33.9%
Cc1onc(-c2ccccc2)c1C(=O)NC(C)c1ccc2c(c1)OCO2 (centres unmarked) | 27.7%
O=C(NNC(=O)c1ccc(Br)s1)NC1CCCCC1 | 28.1%
COc1cc(C2NC(=O)NC(C)=C2C(C)=O)cc(OC)c1OC (centres unmarked) | 9.41%
COc1ccccc1/C=C/C=N/N1CCN(c2ccccn2)CC1 | -2.4%
Cc1ccc(CS(=O)Cc2ccc(C(=O)N3CCN(c4ccccc4)CC3)o2)cc1 (centres unmarked) | -14.8%
CCn1cc(CN2CCC(C(=O)Nc3cccc(-c4cccc(OC)c4)c3)CC2)c(C)n1 | -46.3%
CCOCCCn1c(SCC(=O)NCc2ccco2)nc2c(sc3ccccc32)c1=O | -27.6%
CCN(CC)S(=O)(=O)c1ccc(NC(=O)C2CCCO2)cc1 (centres unmarked) | 6.96%

— PMC4336329 (PLoS ONE, 2015)
